Data published in the supplement of paper PMC3414501.
Counter-ions that a name gives are not always drawn.

Each compound was assayed on S. cerevisiae AD1-9 (efflux-pump deficient), vegetative growth in YPD (assay: growth sensitivity score (doubling time z-score vs DMSO controls); higher = slower growth, strongly negative scores also mark growth inhibition (complete suppression), active = hit call of the paper).
In short: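 Optical density of Saccharomyces cerevisiae cultures in microtiter plates was followed every 15 min for 24 hours after seeding at an OD600 of 0.065. Eight solvent-only wells were run per experiment. Growth sensitivity scores were found by subtracting the solvent-only mean from the compound mean and dividing by the solvent-only standard deviation.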
For `OCCN1C[C@H](O)[C@@H](O)[C@H](O)[C@H]1CO` [Miglitol] (stock concentration (mM, diluted 1:100): 10), the growth sensitivity score was -2.16.
In the case of `COc1ccc(C2CNC(=O)C2)cc1OC1CCCC1` (stereo not given) [Rolipram] (stock concentration (mM, diluted 1:100): 10), the growth sensitivity score is reported as -1.05 (inactive).
In the case of `CC[C@@H]1C(=O)OC[C@@H]1Cc1cncn1C` [Pilocarpine hydrochloride] (stock concentration (mM, diluted 1:100): 10), the growth sensitivity score is reported as 0.16 (inactive).
In the case of `CC(C)OC(=O)CCC/C=C\C[C@@H]1[C@@H](CC[C@@H](O)CCc2ccccc2)[C@H](O)C[C@@H]1O` [Latanoprost] (stock concentration (mM, diluted 1:100): 10.3), the growth sensitivity score is reported as 125 (active).
For `Cc1[nH]cnc1CN1CCc2c(c3ccccc3n2C)C1=O` [Alosetron hydrochloride] (stock concentration (mM, diluted 1:100): 8.9), the growth sensitivity score was -0.69 (inactive).
With `Cc1cccc(C)c1NC(=O)C(C)N` (stereo not given) [Tocainide] (stock concentration (mM, diluted 1:100): 10) the growth sensitivity score was 1.11 (inactive).
For `CC(=O)O[C@H]1C[C@@H]2CC[C@@H]3[C@H](CC[C@@]4(C)[C@H]3C[C@H]([N+]3(C)CCCCC3)[C@@H]4OC(C)=O)[C@@]2(C)C[C@@H]1N1CCCCC1` [Vecuronium bromide] (stock concentration (mM, diluted 1:100): 10), the growth sensitivity score was -5.36.
In the case of `C=CC[C@@H]1/C=C(\C)C[C@H](C)C[C@H](OC)[C@H]2O[C@@](O)(C(=O)C(=O)N3CCCC[C@H]3C(=O)O[C@H](/C(C)=C/[C@@H]3CC[C@@H](O)[C@H](OC)C3)[C@H](C)[C@@H](O)CC1=O)[C@H](C)C[C@@H]2OC` [Tacrolimus] (stock concentration (mM, diluted 1:100): 10), the growth sensitivity score is reported as 20.9 (active).
With `Cc1ncc([N+](=O)[O-])n1CC(C)O` (stereo not given) [Secnidazole] (stock concentration (mM, diluted 1:100): 10) the growth sensitivity score was -0.44 (inactive).
In the case of `C/C=C1\[C@H]2C=C(C)C[C@]1(N)c1ccc(=O)[nH]c1C2` [Huperzine a] (stock concentration (mM, diluted 1:100): 10), the growth sensitivity score is reported as 1.24 (inactive).
In the case of `CC(C)Oc1ccc2c(=O)c(-c3ccccc3)coc2c1` [Ipriflavone] (stock concentration (mM, diluted 1:100): 10), the growth sensitivity score is reported as 3.44 (active).
`CCOC(=O)c1ncn2c1CN(C)C(=O)c1cc(F)ccc1-2` [Flumazenil] (stock concentration (mM, diluted 1:100): 10) was tested, and the growth sensitivity score was -0.24 (inactive).
`CC(CCCCC(=O)Nc1ccc(C(F)(F)F)cc1)NCCc1cnc[nH]1` (stereo not given) (stock concentration (mM, diluted 1:100): 10) was tested, and the growth sensitivity score was 1.41 (inactive).
With `COc1cc(C[C@@H](CO)[C@H](CO)Cc2ccc(O)c(OC)c2)ccc1O` [Secoisolariciresinol] (stock concentration (mM, diluted 1:100): 10) the growth sensitivity score was 0.75 (inactive).
With `CN1CCN2c3ncccc3Cc3ccccc3C2C1` (stereo not given) [Mirtazapine] (stock concentration (mM, diluted 1:100): 10) the growth sensitivity score was 2.89 (active).
`COc1ccc(C(=O)NCc2ccc(OCCN(C)C)cc2)cc1OC` [Itopride hydrochloride] (stock concentration (mM, diluted 1:100): 8.2) was tested, and the growth sensitivity score was -1.3 (inactive).
`CC(C)[C@H]1CC[C@H](C(=O)N[C@H](Cc2ccccc2)C(=O)O)CC1` [Nateglinide] (stock concentration (mM, diluted 1:100): 10) was tested, and the growth sensitivity score was 0.63 (inactive).
In the case of `COc1cc2nc(N3CCN(C(=O)C4CCCO4)CC3)nc(N)c2cc1OC` (stereo not given) [Terazosin] (stock concentration (mM, diluted 1:100): 9.5), the growth sensitivity score is reported as -0.95 (inactive).
For `O=C(c1ccc(F)cc1)C1CCN(CCn2c(=S)[nH]c3ccccc3c2=O)CC1` [Altanserin] (stock concentration (mM, diluted 1:100): 10), the growth sensitivity score was -0.28 (inactive).
For `COCCOC(=O)C1=C(C)NC(C)=C(C(=O)OC(C)C)C1c1cccc([N+](=O)[O-])c1` (stereo not given) [Nimodipine] (stock concentration (mM, diluted 1:100): 10), the growth sensitivity score was 260 (active).
